What all share (assay): yeast three-hybrid, YBZ-1, SC-Leu-His + 0.5 mM 3-AT, 4 days
Holding throughout (settings): tags: N-Gal4 AD-HA kept; label: inside an RPR1-promoter hybrid RNA with tandem MS2 sites; ssRNA

The target of assay [1] is PUM1 PUF domain R7-TSV (Homo sapiens, UniProt Q14671 828-1176, S1079T;N1080S;E1083V). The method in brief: (§1)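 Pumilio-1 PUF domain libraries, randomized at the three base-contacting residues of each repeat, were co-expressed with matching RNA elements from a centromeric plasmid in strain YBZ-1, which carries a LexA–MS2 coat fusion and a HIS3 reporter. Transformants grew for four days on SC-Leu (input) or on SC-Leu-His + 0.5 mM 3-AT (selection), and the repeat regions were PCR-amplified and Illumina-sequenced. The interaction score is the log change in variant frequency from input to selection. That logarithm is base 2, with a pseudocount of 1 where a variant was absent.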

The target in assay [2] is PUM1 PUF domain R4-GQG (Homo sapiens, UniProt Q14671 828-1176, N971G;H972Q;Q975G). The method in brief: as §1
The target of assay [3] is PUM1 PUF domain R4-PFA (Homo sapiens, UniProt Q14671 828-1176, N971P;H972F;Q975A). The gist of the method: as §1
Assay [4] has as its target PUM1 PUF domain R4-CPL (Homo sapiens, UniProt Q14671 828-1176, N971C;H972P;Q975L). The gist of the method:
as §1

Assay [5] has as its target PUM1 PUF domain R4-FGQ (Homo sapiens, UniProt Q14671 828-1176, N971F;H972G). The gist of the method: as §1
The target in assay [6] is PUM1 PUF domain R5-TTR (Homo sapiens, UniProt Q14671 828-1176, C1007T;R1008T;Q1011R). The method in brief: as §1
Assay [7] concerns the target PUM1 PUF domain R5-RCM (Homo sapiens, UniProt Q14671 828-1176, C1007R;R1008C;Q1011M). The gist of the method: as §1
The target of assay [8] is PUM1 PUF domain R5-KSN (Homo sapiens, UniProt Q14671 828-1176, C1007K;R1008S;Q1011N). The method in brief: as §1
Chain of PUM1 PUF domain R5-KSN (Q14671 828-1176 C1007K/R1008S/Q1011N): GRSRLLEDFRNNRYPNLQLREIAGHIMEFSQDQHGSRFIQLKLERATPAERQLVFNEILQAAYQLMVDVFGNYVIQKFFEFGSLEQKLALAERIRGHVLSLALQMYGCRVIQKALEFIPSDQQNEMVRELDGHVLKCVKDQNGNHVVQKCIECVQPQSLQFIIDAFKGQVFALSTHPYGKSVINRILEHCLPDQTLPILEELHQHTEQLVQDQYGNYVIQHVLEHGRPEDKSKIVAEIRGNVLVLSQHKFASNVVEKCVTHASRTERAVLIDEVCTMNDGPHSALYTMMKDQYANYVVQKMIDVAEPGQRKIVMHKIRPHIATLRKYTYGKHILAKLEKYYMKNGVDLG
In assay [9] the target is PUM1 PUF domain R3-FRV (Homo sapiens, UniProt Q14671 828-1176, C935F;Q939V). The gist of the method: as §1
In assay [10] the target is PUM1 PUF domain R3-YWR (Homo sapiens, UniProt Q14671 828-1176, C935Y;R936W;Q939R). The method in brief:
as §1

In assay [11] the target is PUM1 PUF domain R3-YRS (Homo sapiens, UniProt Q14671 828-1176, C935Y;Q939S). The gist of the method:
as §1

Assay [12] has as its target PUM1 PUF domain R2-AVA (Homo sapiens, UniProt Q14671 828-1176, N899A;Y900V;Q903A). The method in brief: as §1
The target in assay [13] is T1, PUM1 PUF domain R6-LFS (Homo sapiens, UniProt Q14671 828-1176, N1043L;Y1044F;Q1047S).
T1 sequence: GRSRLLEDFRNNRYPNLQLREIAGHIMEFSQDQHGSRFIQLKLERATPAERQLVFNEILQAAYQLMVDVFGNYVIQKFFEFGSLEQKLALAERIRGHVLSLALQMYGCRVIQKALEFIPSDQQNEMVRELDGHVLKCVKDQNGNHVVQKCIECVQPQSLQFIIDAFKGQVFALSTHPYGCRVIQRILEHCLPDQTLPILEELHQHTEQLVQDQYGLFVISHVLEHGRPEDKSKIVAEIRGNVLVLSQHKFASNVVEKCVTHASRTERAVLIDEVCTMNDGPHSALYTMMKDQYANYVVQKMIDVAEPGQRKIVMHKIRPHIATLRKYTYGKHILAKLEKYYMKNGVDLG
The gist of the method: as §1

In assay [14] the target is PUM1 PUF domain R8-PWA (Homo sapiens, UniProt Q14671 828-1176, N1122P;Y1123W;Q1126A). The gist of the method:
as §1

Assay [15] has as its target PUM1 PUF domain R3-ARH (Homo sapiens, UniProt Q14671 828-1176, C935A;Q939H). The gist of the method:
as §1

For assay [16], the target named is PUM1 PUF domain R3-CNT (Homo sapiens, UniProt Q14671 828-1176, R936N;Q939T). The method in brief:
as §1

The target of assay [17] is PUM1 PUF domain R8-RHN (Homo sapiens, UniProt Q14671 828-1176, N1122R;Y1123H;Q1126N). The method in brief:
as §1

For assay [18], the target named is PUM1 PUF domain R1-YKR (Homo sapiens, UniProt Q14671 828-1176, S863Y;R864K;Q867R). The method in brief: as §1
Chain of PUM1 PUF domain R1-YKR (Q14671 828-1176 S863Y/R864K/Q867R): as the sequence (Q14671 828-1176 C1007K/R1008S/Q1011N) above, with S36Y, R37K, Q40R, K180C, S181R, N184Q counted along it
Assay [19] addresses PUM1 PUF domain R1-RRR (Homo sapiens, UniProt Q14671 828-1176, S863R;Q867R). The method in brief: as §1
The target in assay [20] is PUM1 PUF domain R7-HFP (Homo sapiens, UniProt Q14671 828-1176, S1079H;N1080F;E1083P). The gist of the method:
as §1

Chain of PUM1 PUF domain R4-CPL (Q14671 828-1176 N971C/H972P/Q975L): as the sequence (Q14671 828-1176 C1007K/R1008S/Q1011N) above, with N144C, H145P, Q148L, K180C, S181R, N184Q counted along it
Chain of PUM1 PUF domain R3-YRS (Q14671 828-1176 C935Y/Q939S): as the sequence (Q14671 828-1176 C1007K/R1008S/Q1011N) above, with C108Y, Q112S, K180C, S181R, N184Q counted along it
Chain of PUM1 PUF domain R1-RRR (Q14671 828-1176 S863R/Q867R): as the sequence (Q14671 828-1176 C1007K/R1008S/Q1011N) above, with S36R, Q40R, K180C, S181R, N184Q counted along it
Chain of PUM1 PUF domain R8-RHN (Q14671 828-1176 N1122R/Y1123H/Q1126N): as the sequence (Q14671 828-1176 C1007K/R1008S/Q1011N) above, with K180C, S181R, N184Q, N295R, Y296H, Q299N counted along it
Chain of PUM1 PUF domain R2-AVA (Q14671 828-1176 N899A/Y900V/Q903A): as the sequence (Q14671 828-1176 C1007K/R1008S/Q1011N) above, with N72A, Y73V, Q76A, K180C, S181R, N184Q counted along it
Chain of PUM1 PUF domain R3-CNT (Q14671 828-1176 R936N/Q939T): as the sequence (Q14671 828-1176 C1007K/R1008S/Q1011N) above, with R109N, Q112T, K180C, S181R, N184Q counted along it
Chain of PUM1 PUF domain R4-FGQ (Q14671 828-1176 N971F/H972G): as the sequence (Q14671 828-1176 C1007K/R1008S/Q1011N) above, with N144F, H145G, K180C, S181R, N184Q counted along it
Chain of PUM1 PUF domain R3-YWR (Q14671 828-1176 C935Y/R936W/Q939R): as the sequence (Q14671 828-1176 C1007K/R1008S/Q1011N) above, with C108Y, R109W, Q112R, K180C, S181R, N184Q counted along it

Consider “GGCUAGAACUAGUGGAUCCCCCGGCGCCCGGCGGCUCGAGCCCGGGUAAGUUUAAAUAGUCUGCAUGCCGCCGGGCGCCAUGCCUGCAGGUCGACUCUAGAAAACAUG”, for which the binding signal in [1] is 2.77 log2 enrichment (interaction score).

With “GGCUAGAACUAGUGGAUCCCCCGGCGCCCGGCGGCUCGAGCCCGGGUAAGUGUAUAUAGUCUGCAUGCCGCCGGGCGCCAUGCCUGCAGGUCGACUCUAGAAAACAUG”, the binding signal in assay [2] is 2.39 log2 enrichment (interaction score); in assay [3], 4.96 log2 enrichment (interaction score); in [4], 1.78 log2 enrichment (interaction score); in assay [5], 3.63 log2 enrichment (interaction score).

As for “GGCUAGAACUAGUGGAUCCCCCGGCGCCCGGCGGCUCGAGCCCGGGUAAGUGUCAAUAGUCUGCAUGCCGCCGGGCGCCAUGCCUGCAGGUCGACUCUAGAAAACAUG”, the binding signal in [6] was 6.52 log2 enrichment (interaction score); in [7], 3.2 log2 enrichment (interaction score); in assay [8], 3.85 log2 enrichment (interaction score).

As for “GGCUAGAACUAGUGGAUCCCCCGGCGCCCGGCGGCUCGAGCCCGGGUAAGUGUAAGUAGUCUGCAUGCCGCCGGGCGCCAUGCCUGCAGGUCGACUCUAGAAAACAUG”, the binding signal was 4.5 log2 enrichment (interaction score) in [9], 5.62 log2 enrichment (interaction score) in assay [10] and 4.29 log2 enrichment (interaction score) in [11].

With “GGCUAGAACUAGUGGAUCCCCCGGCGCCCGGCGGCUCGAGCCCGGGUAAGUGUAAUUAGUCUGCAUGCCGCCGGGCGCCAUGCCUGCAGGUCGACUCUAGAAAACAUG”, in assay [9], the binding signal is 1.27 log2 enrichment (interaction score).

In the case of “GGCUAGAACUAGUGGAUCCCCCGGCGCCCGGCGGCUCGAGCCCGGGUAAGUGUAAAGAGUCUGCAUGCCGCCGGGCGCCAUGCCUGCAGGUCGACUCUAGAAAACAUG”, the binding signal in assay [12] is 2.41 log2 enrichment (interaction score).

Regarding “GGCUAGAACUAGUGGAUCCCCCGGCGCCCGGCGGCUCGAGCCCGGGUAAGUGAAAAUAGUCUGCAUGCCGCCGGGCGCCAUGCCUGCAGGUCGACUCUAGAAAACAUG”, the binding signal in assay [13] is 5.7 log2 enrichment (interaction score).

As to “GGCUAGAACUAGUGGAUCCCCCGGCGCCCGGCGGCUCGAGCCCGGGUAAGUGUACAUAGUCUGCAUGCCGCCGGGCGCCAUGCCUGCAGGUCGACUCUAGAAAACAUG”, the binding signal in assay [3] was 3.34 log2 enrichment (interaction score).

On to “GGCUAGAACUAGUGGAUCCCCCGGCGCCCGGCGGCUCGAGCCCGGGUAAGUGUUAAUAGUCUGCAUGCCGCCGGGCGCCAUGCCUGCAGGUCGACUCUAGAAAACAUG”, for which the binding signal in assay [6] is 2.44 log2 enrichment (interaction score).

For “GGCUAGAACUAGUGGAUCCCCCGGCGCCCGGCGGCUCGAGCCCGGGUAAGUGUAAAUAGUCUGCAUGCCGCCGGGCGCCAUGCCUGCAGGUCGACUCUAGAAAACAUG”, the binding signal is 0.63 log2 enrichment (interaction score) in [6]; 2.2 log2 enrichment (interaction score) in assay [14]; 1.98 log2 enrichment (interaction score) in assay [13]; 4.95 log2 enrichment (interaction score) in [3]; 3.26 log2 enrichment (interaction score) in [15]; 0.77 log2 enrichment (interaction score) in assay [7]. Moreover, the binding signal was 3.68 log2 enrichment (interaction score) in assay [4], 1.29 log2 enrichment (interaction score) in [11] and 2.18 log2 enrichment (interaction score) in [16].

As to “GGCUAGAACUAGUGGAUCCCCCGGCGCCCGGCGGCUCGAGCCCGGGUAAGCGUAAAUAGUCUGCAUGCCGCCGGGCGCCAUGCCUGCAGGUCGACUCUAGAAAACAUG”, the binding signal was 2.7 log2 enrichment (interaction score) in [14] and 5.56 log2 enrichment (interaction score) in assay [17].

With “GGCUAGAACUAGUGGAUCCCCCGGCGCCCGGCGGCUCGAGCCCGGGUAAGUGUGAAUAGUCUGCAUGCCGCCGGGCGCCAUGCCUGCAGGUCGACUCUAGAAAACAUG”, in assay [7], the binding signal was 1.67 log2 enrichment (interaction score).

“GGCUAGAACUAGUGGAUCCCCCGGCGCCCGGCGGCUCGAGCCCGGGUAAGUGUAAAUCGUCUGCAUGCCGCCGGGCGCCAUGCCUGCAGGUCGACUCUAGAAAACAUG”: the binding signal in assay [18] is 8.91 log2 enrichment (interaction score); in [19] it was 2.46 log2 enrichment (interaction score).

Take “GGCUAGAACUAGUGGAUCCCCCGGCGCCCGGCGGCUCGAGCCCGGGUAAGUGUAAAUUGUCUGCAUGCCGCCGGGCGCCAUGCCUGCAGGUCGACUCUAGAAAACAUG”: the binding signal in [19] is 2.49 log2 enrichment (interaction score).

As for “GGCUAGAACUAGUGGAUCCCCCGGCGCCCGGCGGCUCGAGCCCGGGUAAGUCUAAAUAGUCUGCAUGCCGCCGGGCGCCAUGCCUGCAGGUCGACUCUAGAAAACAUG”, the binding signal in assay [20] was 4.02 log2 enrichment (interaction score).
